Experimental data: ChEMBL document CHEMBL3988442, “University of Dundee, Small-Polar-MMV Screening Library” (2021)

Tests used:
[1] = target: T1, Aspartate--tRNA(Asp/Asn) ligase (Mycobacterium tuberculosis (strain ATCC 25618 / H37Rv)) (UniProt P9WFW3); assay: Assay for Asp RNA synthetase-1 from Mycobacterium tuberculosis; assay type: functional; parameters: scale not given: direction of the effect not stated beside the values; conditions: 30 µM; note: in the data most compounds retested in dose-response had high values
T1 sequence (whole entry): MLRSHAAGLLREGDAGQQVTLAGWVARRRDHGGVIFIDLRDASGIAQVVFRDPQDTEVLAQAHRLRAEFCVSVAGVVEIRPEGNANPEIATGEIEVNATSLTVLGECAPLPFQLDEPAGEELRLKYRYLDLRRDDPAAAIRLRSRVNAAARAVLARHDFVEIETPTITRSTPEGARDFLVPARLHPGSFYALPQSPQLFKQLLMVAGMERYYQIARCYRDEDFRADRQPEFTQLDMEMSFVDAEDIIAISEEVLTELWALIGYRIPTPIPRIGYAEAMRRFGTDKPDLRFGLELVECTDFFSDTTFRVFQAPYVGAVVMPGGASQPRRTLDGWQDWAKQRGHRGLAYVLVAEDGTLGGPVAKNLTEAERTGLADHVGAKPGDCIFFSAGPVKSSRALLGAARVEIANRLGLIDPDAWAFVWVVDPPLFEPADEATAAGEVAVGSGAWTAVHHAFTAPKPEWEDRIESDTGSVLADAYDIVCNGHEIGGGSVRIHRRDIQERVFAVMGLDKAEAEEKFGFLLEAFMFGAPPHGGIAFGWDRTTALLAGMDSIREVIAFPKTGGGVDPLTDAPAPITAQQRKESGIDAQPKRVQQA

[2] = target: Shiga toxin 2 (Escherichia coli O157:H7) (UniProt P09385+P09386); assay: E. coli 0.157:H7 Shiga Toxin SOP - stx2 screening assay; assay type: functional; parameters: scale not given: direction of the effect not stated beside the values; conditions: 30 µM

Row | Structure (SMILES) | Percent Effect [1] | Percent Effect [2]
1 | c1cncc(-c2nccc(CN3CCCC3)n2)c1 | 2.87% | -20.7%
2 | COc1ccc(C[C@H]2CN(C(=O)c3ccncc3)CC[C@@H]2OC)cc1 | 1.64% | -22.2%
3 | Cc1nc(N2CCCC2)ncc1-c1cc(O)nc(N2CCCC2)n1 | -6.71% | -0.674%
4 | Cc1nccc(-c2cccc(NCC(=O)N3CCNC3=O)c2)n1 | 2.42% | 8.66%
5 | CC1=Nc2c(c(=O)[nH]n2C2CCCC2)C(c2cccc(O)c2)S1 (centres undefined) | 0.174% | 10.3%
6 | Cc1nccn1-c1cc(CNC(=O)CCC2CCCO2)ccn1 (centres undefined) | 2.98% | 2.2%
7 | CCn1cc(S(=O)(=O)N(C)Cc2c(Br)cnn2CC)c(C)n1 | 3.54% | 13.9%
8 | CCOc1ccc(NC(=O)CN2CCN(c3nccn3C)CC2)cc1 | -3.86% | -64.8%
9 | Cc1cc(C)n(CCCNC(=O)[C@@H](C)NC(=O)OC(C)(C)C)n1 | 2.46% | 12.1%
10 | CC(C)(C)c1ncc(C(=O)NCCNC(=O)c2ccccc2)s1 | 1.94% | 36.9%
11 | Cc1nc(C(C)(C)NC(=O)Nc2cccc(C#N)c2)no1 | -0.287% | -19.6%
12 | Cc1nc(C)n(CC2CCCN(Cc3nnc(-c4ccco4)o3)C2)n1 (centres undefined) | -2.25% | -19.8%
13 | CCOc1ccc(N(CC(=O)c2ccccc2)C2=NCCCCC2)cc1 | 1.35% | -5.46%
14 | Cc1ccc(CN(Cc2c[nH]cn2)C2CC(C)(C)NC(C)(C)C2)o1 | -1.68% | 7.12%
15 | CCOc1ncccc1C(=O)N1CCCC(c2nccn2CCOC)C1 (centres undefined) | -4.25% | -0.308%
16 | CCNC(=O)N1CCCCC1CCO (centres undefined) | -3.54% | -15.4%
17 | O=C(NCc1cccc(F)c1)N1CCC2(CC(=O)N(c3ccsc3)C2)C1 (centres undefined) | -4.15% | -7.69%
